Laboratory results reported in PubChem BioAssay (Tox21).
Inconclusive results are not listed. The source made the active and inactive calls. Unless noted, calls follow the shape of the dose curve; as a rule, active = well fitted curve in the direction sought with a large enough effect in the repeat runs; inconclusive = weak or mixed curves; inactive = no such curve, though single readings can be large; an effect the other way counts as inactive or inconclusive.

Columns and labels:
[1] = qHTS assay to identify small molecule agonists of the hypoxia (HIF-1) signaling pathway - cell viability counter screen (AID 1224844; calls by dose curve; also: nearly all actives have a fitted effect of over 50% in size)
In short: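 Cytotoxicity measured by CellTiter-Glo ATP luminescence in the wells also read for beta-lactamase signal. Cells were HRE-bla ME-180 (2,000/well, 0.5% dialyzed FBS), exposed to compounds for 17 h at 37C.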

[2] = qHTS assay to identify small molecule agonists of H2AX (AID 1224845; active = well fitted activation curve with a large enough effect in the signal ratio in the repeat runs, not every such curve was filed as active; the % refers to the signal ratio)
In short: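 Phospho-H2AX Ser139 measured by HTRF (ex 320 nm; em 665 and 620 nm) after 24 hr antibody incubation. Compounds, 15 concentrations, 0.76% DMSO, were applied to CHO-K1 cells for 3hr at 37C before lysis.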

[3] = qHTS assay to identify small molecule agonists of the hypoxia (HIF-1) signaling pathway (AID 1224846; active = well fitted activation curve with a large enough effect in the signal ratio in the repeat runs, not every such curve was filed as active; the % refers to the signal ratio)
In short: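 Compounds added to ME-180 cells carrying hypoxia-response-element beta-lactamase reporter (0.5% dialyzed FBS, 5 h preplating), 17 h at 37C; agonist activity detected by CCF4-AM B/G FRET read-out.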

[4] = qHTS assay to identify small molecule agonists of H2AX - cell viability counter screen (AID 1224847; calls by dose curve; also: top concentration of the series differs between compounds; nearly all actives have a fitted effect of over 30% in size)
In short: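 Quantitative HTS viability measurement: CHO-K1 wild-type cells in serum (10% FBS) medium, short 3 hr drug exposure at 37C with 0.76% DMSO, CellTiter-Glo luminescent detection.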

[5] = qHTS assay to identify small molecule antagonists of the estrogen related receptor (ERR) signaling pathway from Tox21 library (AID 1224848); also: nearly all actives have a fitted effect of over 50% in size
In short: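 Luciferase luminescence (ONE-Glo, 30 min room temperature) was the read-out. Cells of the NTP-supplied ERR line, 2,000 per well, were given 6 h at 37 C before compound addition in DMSO and 18 h exposure at 37 C.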

[6] = qHTS assay to identify small molecule agonists of the estrogen related receptor (ERR) signaling pathway from Tox21 library (AID 1224849; calls by dose curve; also: nearly all actives have a fitted effect of over 15% in size); conditions: ERR reporter cell line, ONE-Glo luciferase, 18 h; at 92.4 µM (top of the series) unless noted
In short: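 Luminescent agonist read-out (One-Glo, 30-minute room-temperature incubation) following 18-hour compound treatment at 37 C of the ERR cell line, which had been plated 6 hours before dosing.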

[7] = qHTS RealTime-Glo MT Cell Viability Assay in HepG2 cells - 24 hour (AID 1224867); also: nearly all actives have a fitted effect of over 50% in size
In short: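 Luminescence read-out: viable HepG2 cells reduce a prosubstrate to a NanoLuc substrate, giving a signal proportional to live cell number. Reads taken at 0, 8, 16, 24, 32 and 40 h of compound exposure at 37 C.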

[8] = qHTS RealTime-Glo MT Cell Viability Assay in HEK293 cells - 32 hour (AID 1224868); also: top concentration of the series differs between compounds; nearly all actives have a fitted effect of over 50% in size
In short: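 Nonlytic real-time viability readout: viable cells convert prosubstrate to NanoLuc substrate, giving luminescence proportional to live cell number. HEK293, 600 cells/well, compound added after 5 h, continuous culture at 37 C.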

[9] = A CellTox Green Cytotoxicity Assay to monitor cytotoxicity in HEK293 cells - 0 hour (AID 1224869); also: nearly all actives have a fitted effect of over 50% in size
In short: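 Fluorescence from a DNA-binding dye excluded by viable cells was measured repeatedly in the same HEK293 wells (600 cells/well) during continuous compound exposure at 37 C. Each assay gives one read point: 0, 8, 16, 24, 32 or 40 h.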
% is scaled to controls: 0 for no effect and ±100 for the full control effect.

CC(=O)Nc1ccc(S(=O)(=O)Cl)cc1
inactive: outcome [1] | outcome [2] | outcome [3] | Potency [4] | Potency [5] | activity change, positive = activation [6] -0.863% | outcome [7] | Potency [8] | outcome [9]

C[C@@H]1O[C@@H](O[C@@H]2[C@@H](O)[C@H](OCCc3ccc(O)c(O)c3)O[C@H](CO[C@@H]3O[C@H](CO)[C@@H](O)[C@H](O)[C@H]3O)[C@H]2OC(=O)/C=C/c2ccc(O)c(O)c2)[C@H](O)[C@H](O)[C@H]1O
inactive: outcome [1] | outcome [3] | Potency [4] | outcome [7] | outcome [9]

O=S(=O)(O)c1cc(O)c2ccc(Nc3ccccc3)cc2c1
inactive: outcome [1] | outcome [3] | Potency [4] | outcome [7] | Potency [8] | outcome [9]

CC1=CCC(C(C)C)=CC1
inactive: outcome [1] | outcome [2] | Potency [4] | outcome [7] | Potency [8] | outcome [9]

Nc1ccc2cc(S(=O)(=O)O)cc(O)c2c1
inactive: outcome [1] | outcome [3] | Potency [4] | Potency [5] | activity change, positive = activation [6] 1.3% | outcome [7] | Potency [8] | outcome [9]

N#Cc1ccc(C(=O)O)cc1
inactive: outcome [1] | outcome [3] | Potency [4] | Potency [5] | activity change, positive = activation [6] 1.83% | outcome [7] | Potency [8] | outcome [9]

OCCC(F)(F)C(F)(F)C(F)(F)C(F)(F)C(F)(F)C(F)(F)C(F)(F)C(F)(F)F
inactive: outcome [2] | outcome [3] | Potency [4] | Potency [5] | outcome [7] | outcome [9]

CCOCCOCCOCC
inactive: outcome [1] | outcome [2] | outcome [3] | outcome [7] | Potency [8] | outcome [9]

CCCCN
inactive: outcome [1] | outcome [2] | outcome [3] | Potency [4] | Potency [5] | activity change, positive = activation [6] 3.11% [at 42.5 µM] | outcome [7] | Potency [8] | outcome [9]

CCCCOCCOC(=O)COc1nc(Cl)c(Cl)cc1Cl
inactive: outcome [2] | Potency [4] | Potency [5] | activity change, positive = activation [6] 0.145% | outcome [7] | Potency [8] | outcome [9]

CC(CC=O)CCCC(C)(C)O (configuration not stated)
inactive: outcome [1] | outcome [2] | Potency [4] | Potency [5] | outcome [7] | Potency [8] | outcome [9]

OC[C@H](Cc1cccc(O)c1)[C@H](CO)Cc1cccc(O)c1
inactive: outcome [1] | outcome [2] | Potency [4] | activity change, positive = activation [6] -21.1% | outcome [7] | Potency [8] | outcome [9]

CCCCCCOC(=O)CC
inactive: outcome [1] | outcome [2] | Potency [4] | Potency [5] | activity change, positive = activation [6] -0.0388% | outcome [7] | Potency [8] | outcome [9]
